# PKA-R2B act = activators of PKA-R2B holoenzyme, primary screen, biochemical, fluorescence polarization, Cy5-IP20, human; actives 0.079% (n = 340,000); cAMP-dependent protein kinase catalytic subunit beta (Homo sapiens) + cAMP-dependent …; activation, % at 11.4 µM; PKA-R2B holoenzyme dissociation; R2B truncated from residue 108, S112A mutant; 0% DMSO only, 100% 113 µM cGMP;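 active = activation above a cutoff set at the mean over all compounds plus 3 SD, cut at about 18% in these data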;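 also: higher means more holoenzyme dissociation and a rise in polarization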
# TMEM16A inh = TMEM16A chloride channel inhibitors, primary screen, cell-based, HTS; actives 1.2% (n = 310,000); HEK293 TMEM16A/YFP iodide influx fluorescence, ionomycin; normalized B-score (activity score, 25-100; higher = stronger inhibition) at 10 µM;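 active = ratio plate-corrected score three or more library SD toward inhibition, starting fluorescence score within five deviations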;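 also: score derived from kinetic fluorescence span divided by baseline fluorescence per well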
# Target sequence (Q8BHY3 whole entry, looked up): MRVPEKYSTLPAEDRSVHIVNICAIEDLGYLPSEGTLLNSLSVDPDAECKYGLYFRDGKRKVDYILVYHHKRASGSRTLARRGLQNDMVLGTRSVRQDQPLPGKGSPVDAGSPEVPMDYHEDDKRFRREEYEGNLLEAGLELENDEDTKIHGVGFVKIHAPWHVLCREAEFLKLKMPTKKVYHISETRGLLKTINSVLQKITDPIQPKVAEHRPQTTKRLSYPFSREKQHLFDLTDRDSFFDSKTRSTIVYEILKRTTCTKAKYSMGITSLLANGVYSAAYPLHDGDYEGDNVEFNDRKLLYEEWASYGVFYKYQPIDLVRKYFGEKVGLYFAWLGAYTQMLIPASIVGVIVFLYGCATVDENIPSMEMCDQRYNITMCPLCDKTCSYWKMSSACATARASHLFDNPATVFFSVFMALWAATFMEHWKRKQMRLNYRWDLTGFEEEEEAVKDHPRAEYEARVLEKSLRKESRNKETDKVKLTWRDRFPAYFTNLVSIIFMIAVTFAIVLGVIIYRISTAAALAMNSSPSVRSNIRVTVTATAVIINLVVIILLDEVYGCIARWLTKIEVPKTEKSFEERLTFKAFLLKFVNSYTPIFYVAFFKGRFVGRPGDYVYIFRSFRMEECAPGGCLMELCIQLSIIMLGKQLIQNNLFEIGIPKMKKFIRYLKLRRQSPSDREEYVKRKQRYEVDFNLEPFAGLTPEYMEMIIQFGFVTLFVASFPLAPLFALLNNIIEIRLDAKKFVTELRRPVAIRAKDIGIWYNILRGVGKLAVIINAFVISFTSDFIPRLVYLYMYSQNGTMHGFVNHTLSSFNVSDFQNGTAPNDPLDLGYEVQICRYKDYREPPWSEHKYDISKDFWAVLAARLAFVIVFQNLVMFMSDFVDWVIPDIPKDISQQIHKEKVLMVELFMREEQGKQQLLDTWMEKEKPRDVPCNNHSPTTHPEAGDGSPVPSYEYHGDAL
# CHT PAM = CHT positive allosteric modulators, primary screen, cell-based, membrane potential dye, choline EC20 | CHT-expressing cells; active compounds read high; LV-AA mutant CHT in HEK293 cells | B-score at 10 µM | actives 0.49% (n = 310,000) | AID 488977, 2010;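 active = initial fluorescence not abnormally high and integrated response B-score, plate-corrected, over 3 SD above library mean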
# TMEM16A act = TMEM16A chloride channel activators or potentiators, primary screen, cell-based, HTS. Anoctamin-1 (Mus musculus), Q8BHY3. B-score at 10 µM. AID 623877, 2012. actives 0.3% (n = 340,000). HEK293 TMEM16A/YFP-H148Q/I152L, iodide quench fluorescence; active compounds read low;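 active = fluorescence-ratio B-score plate-corrected deviation score at least 3 library SD below zero, with starting fluorescence score within 5 deviations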;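 also: channel opened by trigger with iodide after compound preincubation; score built on the fluorescence ratio of max minus min over baseline; more negative score means more quench and so TMEM16A activation or potentiation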
# CHT block = inhibitors of human choline transporter CHT; High affinity choline transporter 1 (Homo sapiens), Q9GZV3; CHT-expressing cells, membrane potential dye, choline response; active compounds read low; B-score at 10 µM; actives 0.86% (n = 310,000); AID 488975, 2010;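 active = B-score over 3 SD under the library average, and starting fluorescence ratio not unusually high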;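 also: choline stimulus applied at its EC90 after an EC20 pre-addition; B-score computed on integrated fluorescence ratio after choline addition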
# PKA-R1A activ = activators of PKA-R1A holoenzyme, primary screen, biochemical, fluorescence polarization, Cy5-IP20, bovine R1A, mouse PKAc. activation, % at 11.4 µM. AID 504707, 2011. PKA-R1A dissociation; scaled: DMSO 0%, 113 µM cGMP 100%. cAMP-dependent protein kinase type I-alpha regulatory subunit (Bos taurus) + …. actives 0.083% (n = 340,000);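 active = percent activation above the mean of all tested compounds plus 3 SD, cut at about 19% in these data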;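 also: higher means more PKAc released from R1A so a rise in polarization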
# CHT block conf = CHT inhibitors, confirmation, cell-based, membrane potential dye, duplicate; actives 70% (n = 2,400); shares compounds with CHT block; CHT-expressing cells, choline membrane potential dye; LV-to-AA substituted CHT, HEK293 cells; AID 493221, 2011; CHT activity remaining % of control (active compounds read low), % at 10 µM;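 active = choline transporter activity left, mean of duplicates at 10 µM, below buffer-only control mean minus 3 SD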;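 also: depolarization triggered by choline at its EC90 following an EC20 pre-addition; 0% = hemicholinium-3 full block and 100% = buffer-only control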
# HEK293 CHT ctr = membrane potential effects in parental HEK293, counter-screen for CHT inhibitor project, cell-based, membrane potential dye; actives 4% (n = 2,400); choline response; active = decrease or increase beyond buffer ±3SD; shares compounds with CHT block; AID 493222, 2011; membrane potential ratio readout (active if shifted either direction beyond buffer ±3SD; no single direction) at 10 µM;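 also: parental cells lack the transporter so any hit is non-specific; ratio is peak minus trough fluorescence over baseline after EC90 choline challenge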
# * = called active by the depositor; i = inactive; · = no result given. Rows were chosen to be rich in hits. Some 2.5% of all compounds tested hit in one or more screens of this group.
SMILES,PKA-R2B act,TMEM16A inh,CHT PAM,TMEM16A act,CHT block,PKA-R1A activ,CHT block conf,HEK293 CHT ctr
O=C(NCc1ccccc1)[C@@H]1C[C@H]1[C@@H](NP(=O)(c1ccccc1)c1ccccc1)c1ccccc1,-7,i,i,i,i,8,·,·
O=C(CSc1nnc(-c2ccco2)n1Cc1ccco1)NCc1ccccc1,-11,i,i,i,-5.1*,-9,i,i
COc1ccc(CNC(=O)[C@@H](C)NC(=O)C2CCN(C(=O)[C@@H](N)CCSC)CC2)cc1,0,i,i,i,i,-12,·,·
O=C(Nc1ccc(Cl)c(Cl)c1)c1ccccc1,-9,i,i,i,i,-1,·,·
COc1cc(CCCN2C(=O)C(=O)NC[C@H]2Cc2cccc3ccccc23)cc(OC)c1OC,5,i,i,i,-5.1*,8,45%*,i
COc1ccc(NC(=O)c2[nH]c(C)c(C(C)=O)c2C)cc1,9,i,i,i,i,-4,·,·
Cc1nn(Cc2ccccc2)c(Cl)c1/C=C1\NC(=S)NC1=O,7,i,i,i,-7.7*,-2,i,i
O=C(O)c1ccc(Nc2ccc([N+](=O)[O-])c3nonc23)cc1,10,i,i,i,i,-2,·,·
COc1cccc(CN(C)CC(=O)Nc2ccccc2N2CCOCC2)c1OC,-12,i,i,i,i,-11,·,·
Cc1nn(Cc2ccccc2Cl)c(C)c1NC(=O)c1noc2c1CCCCC2,0,i,i,i,-5.7*,7,41%*,i
Cc1ccccc1NC(=S)NNC(=O)c1ccncc1,5,i,i,i,-6.1*,-6,61%*,i
COc1ccccc1NC(=O)C1CCCN(c2ncnc3c2nc2n3CCCCC2)C1 (centres undefined),2,i,i,i,-6.8*,5,5.7%*,i
COc1cc(CN(C)Cc2cc(=O)n3ccsc3n2)ccc1OC(F)F,-7,i,i,i,-5.6*,-4,59%*,i
CCOC(=O)c1sc(NC(=O)CCN2CCN(C)CC2)c(C(=O)OCC)c1C,-4,i,i,i,-5.3*,18,47%*,i
CCCCn1c(CN2CCN(c3ccccc3)CC2)nc2c1c(=O)n(C)c(=O)n2C,2,i,i,i,-9.6*,0,-42%*,i
CC(C)c1nc(C(=O)N2CCCC(CCC(=O)N(C)CCc3ccccn3)C2)cs1 (centres undefined),1,i,i,i,-5.4*,0,i,i
CC(C)(C)NCc1cccn1-c1sc2c(c1C#N)CCCC2,1,i,i,i,-6.3*,-15,20%*,-17*
CN1CCN(C(=O)CCN2C(=O)S/C(=C/c3ccc(Cl)cc3)C2=O)CC1,-2,i,i,i,-6.5*,-6,50%*,i
CCOC(=O)c1[nH]c(C)c(C(=O)N2CCc3ccccc32)c1C,-3,i,i,i,-6*,-4,i,2.4*
CC(=O)N1c2ccc(S(=O)(=O)NCCC(=O)NC3CCCC(C)C3C)cc2CC1C (centres undefined),-10,i,i,i,-6.8*,7,38%*,i
Cc1cc(O)c(C(C)C)cc1N=Cc1ccccc1[N+](=O)[O-],-2,·,·,i,·,10,·,·
CCOC(=O)c1cccc(NC(=O)CSc2nnc(C)n2Cc2ccccc2)c1,1,i,i,i,-6.9*,-2,66%*,i
CCCC(=Nc1ccccc1OC)C1=C(O)CC(c2ccccc2)CC1=O (centres undefined),-4,i,i,i,i,-5,·,·
COCCCC1CCN(C(=O)C2CCC(=O)N(Cc3ccccc3F)C2)CC1 (centres undefined),-4,i,i,i,i,1,·,·
Cc1sc2nc(SCC(=O)N(C)Cc3ccccc3)n(-c3ccccc3)c(=O)c2c1C,-5,i,i,i,i,-12,·,·
SMILES,PKA-R2B act,TMEM16A inh,CHT PAM,TMEM16A act,CHT block,PKA-R1A activ,CHT block conf,HEK293 CHT ctr
C[C@H](CO)N1C[C@H](C)[C@@H](CN(C)C(=O)NC2CCCCC2)Oc2c(cccc2N(C)C)C1=O,-2,·,·,i,·,11,·,·
CSC(SC)=C(C#N)C(=O)c1ccccc1,-7,i,i,i,-5*,4,37%*,i
Cc1cccc(-c2nc(CN3CCCC(C(=O)NC4CCCC4)C3)c(C)o2)c1 (centres undefined),12,i,i,i,-5.1*,-1,i,i
O=C(Nc1ccc2c(c1)OCO2)c1ccc2c(c1)S(=O)(=O)c1ccccc1C2=O,0,i,i,i,i,2,·,·
COC(=O)c1c(NS(=O)(=O)Cc2ccccc2)sc2c1CCCC2,-12,i,i,i,i,-2,·,·
Cc1cc([N+](=O)[O-])c(NCCCCCCO)c([N+](=O)[O-])c1,6,i,i,i,-5.4*,5,38%*,i
CC1C(=O)N(c2ccc(S(=O)(=O)N(C)C)cc2)C1(/C=C/c1ccccc1)C(=O)NC1CCCC1 (centres undefined),-6,i,i,i,-6.8*,-13,i,i
O=C(O)c1ccc(-c2nc(-c3ccccc3Cl)cs2)cc1,2,i,i,i,-5.4*,-4,40%*,i
CC(=O)c1ccccc1NC(=O)c1ccc2c(c1)NC(=O)C(C)S2 (centres undefined),-2,i,i,i,i,-11,·,·
CN(CCCC1CCCC1)C(=O)CC1C(=O)NCCN1Cc1ccc(F)cc1 (centres undefined),0,i,i,i,i,8,·,·
O=C(CSc1nccn1-c1ccc(F)cc1)NCc1ccc2c(c1)OCO2,2,i,i,i,i,-5,·,·
O=[N+]([O-])c1ccc(Nc2ccccc2O)c2nonc12,-9,i,i,i,-5.9*,0,53%*,i
COc1cc2[nH]c(=O)n(CCCCCC(=O)NC3CCCC3)c(=O)c2cc1OC,2,i,i,i,i,-17,·,·

# Bioassay records from PubChem.
